# Measurements from publication PMC8384837, “Expanding the binding specificity for RNA recognition by a PUF domain”.
# Molecular target: PUM1 PUF domain R5-GWL (Homo sapiens, UniProt Q14671 828-1176, C1007G;R1008W;Q1011L)
# Experiment: yeast three-hybrid, YBZ-1, SC-Leu-His + 0.5 mM 3-AT, 4 days
# Conditions: tags: N-Gal4 AD-HA kept; label: inside an RPR1-promoter hybrid RNA with tandem MS2 sites; ssRNA
# Summary of the method: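 The interaction score is the log change in how often each variant appears, from input to selection. Frequencies came from PCR-amplified, Illumina-sequenced repeat regions of Pumilio-1 PUF domain libraries grown in strain YBZ-1 (LexA–MS2 coat fusion, HIS3 reporter) alongside matching RNA elements. Input plates were SC-Leu and selection plates were SC-Leu-His + 0.5 mM 3-AT, each for four days, and the log2 calculation used a pseudocount of 1 where a variant was absent.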
# PUM1 PUF domain R5-GWL, sequence (Q14671 828-1176 C1007G/R1008W/Q1011L): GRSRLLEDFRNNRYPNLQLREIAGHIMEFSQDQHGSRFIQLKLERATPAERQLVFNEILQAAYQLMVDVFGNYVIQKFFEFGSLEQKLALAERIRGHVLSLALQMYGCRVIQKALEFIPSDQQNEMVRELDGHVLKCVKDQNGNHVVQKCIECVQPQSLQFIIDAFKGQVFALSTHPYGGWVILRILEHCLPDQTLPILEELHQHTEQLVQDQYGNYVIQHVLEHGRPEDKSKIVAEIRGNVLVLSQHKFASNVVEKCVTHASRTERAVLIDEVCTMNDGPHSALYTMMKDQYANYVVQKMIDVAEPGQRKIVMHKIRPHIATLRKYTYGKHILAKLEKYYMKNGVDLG
row,Sequence,binding signal
1,GGCUAGAACUAGUGGAUCCCCCGGCGCCCGGCGGCUCGAGCCCGGGUAAGUGUAAAUAGUCUGCAUGCCGCCGGGCGCCAUGCCUGCAGGUCGACUCUAGAAAACAUG,2.66 log2 enrichment (interaction score)
2,GGCUAGAACUAGUGGAUCCCCCGGCGCCCGGCGGCUCGAGCCCGGGUAAGUGUGAAUAGUCUGCAUGCCGCCGGGCGCCAUGCCUGCAGGUCGACUCUAGAAAACAUG,3.27 log2 enrichment (interaction score)
3,GGCUAGAACUAGUGGAUCCCCCGGCGCCCGGCGGCUCGAGCCCGGGUAAGUGUUAAUAGUCUGCAUGCCGCCGGGCGCCAUGCCUGCAGGUCGACUCUAGAAAACAUG,3.36 log2 enrichment (interaction score)
